# CBX7 AlphaScr: blocks human CBX7 binding to H3K27me3 peptide. O95931. AlphaScreen His6-CBX7 / biotin-H3K27me3 peptide binding; hits give low values. normalised signal (fraction of DMSO) (concentration not given with the values). 66,000 tested, 1.1% active; in the data active = normalised signal below about 0.5
# Target sequence (O95931 whole entry, looked up): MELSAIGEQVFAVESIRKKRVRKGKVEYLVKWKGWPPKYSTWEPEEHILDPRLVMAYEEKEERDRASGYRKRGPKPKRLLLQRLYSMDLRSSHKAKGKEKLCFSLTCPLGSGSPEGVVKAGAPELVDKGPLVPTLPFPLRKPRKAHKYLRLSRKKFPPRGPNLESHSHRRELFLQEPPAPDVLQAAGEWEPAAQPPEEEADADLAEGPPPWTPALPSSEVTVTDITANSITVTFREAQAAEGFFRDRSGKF
# An asterisk follows results filed as active. Shown is part of a subset that was picked to be rich in hits.
SMILES,CBX7 AlphaScr
Fc1ccccc1-c1nc(-c2ccccc2)c(-c2ccc(Sc3ccccc3)cc2)[nH]1,0.69
CCN(CC)c1ccc(Nc2nc(-c3c(C)nc4sccn34)cs2)cc1,0.1*
CCS(=O)(=O)NC(C)C(c1cccs1)N1CCN(c2ccc(OC)cc2)CC1 (stereo not given),0.83
CCOc1ccc(N(CC(=O)OC)S(=O)(=O)c2ccc3c(c2)n(C)c(=O)c(=O)n3C)cc1,1.1
COc1ccc(CNc2sc3c(c2C(=O)Nc2ccc(OC)cc2OC)CCC3)cc1,0.83
CCOc1cc([N+](=O)[O-])cc2c1C(=O)Nc1ccccc1O2,0.88
CCOC(=O)c1[nH]c2c(c1-c1ccccc1)C(=O)CC(c1ccc(OCC)cc1)C2 (stereo not given),0.97
CCOc1ccccc1Nc1nc(-c2c(C)nc3sccn23)cs1,1
CCCc1ccc(C(=O)Nc2cnc3ccccc3c2)cc1,1
O=C(Nc1nc(-c2ccncc2)cs1)c1ccc(S(=O)(=O)N2CCCCCC2)cc1,1
CCOC(=O)c1cc(-c2ccccc2)n(CCC(=O)Nc2nc3ccc(C)cc3s2)c1C,0.89
C=CCc1cc(C)ccc1OCC(O)CN1CCCCC1 (stereo not given),1
COc1ccc(C2=CC(Cl)=C(c3cccs3)Oc3ccccc32)cc1,1
CCCCOc1ccc(C(=O)Nc2ccc3oc(-c4ccc(F)cc4)nc3c2)cc1,1
Cc1ccccc1Cn1nc(C)c(NC(=O)c2cc(CC(C)C)on2)c1C,1
COc1ccc(OCC(O)CN2CCCCC2)cc1 (stereo not given),1
COc1ccc(CN(C)CCc2ccccn2)cc1,0.69
CCc1cccc(CC)c1NC1=NS(=O)(=O)c2ccccc21,0.95
CCOC(=O)c1ccc(NC(=O)[C@H](CCS(C)(=O)=O)N2Cc3ccccc3C2=O)cc1,0.92
Cc1ccc(-c2nc(C(=O)NCCCN3CCCCCC3)c(C)o2)cc1,1
CCCCNC(=O)c1cc2c(n(-c3ccc(C)cc3)c1=O)CCCC2=O,0.99
CCCCN(CC)S(=O)(=O)c1ccc(C(=O)Nc2nc(-c3ccccn3)cs2)cc1,0.48*
Cc1cccc(Nc2nc(-c3ccncc3)cs2)c1,0.72
CCCNC(=O)c1ccc2c(c1)N(Cc1cccc(C)c1)C(=O)c1ccccc1S2,1.1
COc1ccc(N2CCN(Cc3nc(-c4ccc(C)cc4)no3)CC2)cc1,0.32*
SMILES,CBX7 AlphaScr
CCCCCn1c(=O)[nH]c2cc(C(=O)NCc3ccccn3)ccc2c1=O,0.11*
CCOc1ccc(-c2nc(C#N)c(NCCN3CCOCC3)o2)cc1,1.2
CCOc1ccc(CCNC(=O)CCCc2cn(C)c3ccccc23)cc1OCC,1
CC(NS(=O)(=O)c1ccc(F)cc1)C(c1cccs1)N1CCN(C)CC1 (stereo not given),1
COc1ccc2oc(=O)c(-c3cn4ccccc4n3)cc2c1,1.1
CC1c2nc3ccccc3n2C(CC(=O)Nc2cccc(Cl)c2)C(=O)N1Cc1ccccc1 (stereo not given),1
COc1cccc(Nc2nc(-c3ccc(Cl)c(Cl)c3)cs2)c1,0.44*
CCCn1cc(C2CC(=O)N(c3ccc(C)cc3)C2=O)c2ccccc21 (stereo not given),1
CCN1CCN(CCNc2cc(C)nc3c(-c4ccccc4OC)c(C)nn23)CC1,1.1
O=C(Nc1cccc2cccnc12)c1ccccc1O,1
CCc1noc(C)c1C(=O)Nc1nnc(C2CC2)s1,1
COC(=O)CNc1c(-c2c[nH]c3ccccc23)nc2ccc(Br)cn12,0.8
c1ccc(CCc2nn3c(-c4ccccc4)nnc3s2)cc1,1
c1csc(-c2nc3ccccn3c2Nc2ccc3c(c2)OCCO3)c1,0.77
COc1ccccc1CNC(=O)c1cc2ccccn2n1,1.2
O=C(O)c1cccc(Nc2nc(-c3ccncc3)cs2)c1,0.97
COCCNc1oc(-c2ccc(Cl)cc2)nc1C#N,0.98
Cc1cccc(NC(=O)CSc2nccn2-c2cccc(Cl)c2)c1C,0.47*
Cc1cc(C)cc(NC(=O)c2sc3ncn(CC(=O)N4CCCC(C)C4)c(=O)c3c2C)c1 (stereo not given),1.1
Cc1cccc(-c2nc(Nc3ccc(C)c(F)c3)c3ccccc3n2)c1,1.2
COc1ccc(CNc2ccc3c(c2)nc(C)n3Cc2ccccc2)cc1,0.35*
Cc1ccc(-c2nnc(Nc3ccc(Cl)c(Cl)c3)c3ccccc23)cc1S(=O)(=O)NCCO,0.87
CC1(C)Cc2ccccc2-c2nnc(-c3cccnc3)n21,0.99
COc1ccc(-c2nnc(NC(=O)c3ccc(S(=O)(=O)N4CC(C)OC(C)C4)cc3)o2)cc1 (stereo not given),0.53

# Source: PubChem (Bradner/Qi Labs at DFCI)
